Assay outcomes from PubChem BioAssay.
Only a sample is shown.
aSyn UTR act = Activators via SNCA 5'UTR binding, MLPCN. 7.1% of 300,000 active. alpha-synuclein 5'UTR reporter, activators screen. activity score, % (tested at 7.5 µM), hits read low. AID 1814, 2009; in the data active = activity score below about -60%
Large screens that a line does not name were inactive.

Cc1c(C(=O)OCC(C)C)[nH]c2c1C(=O)CC(c1ccco1)C2 (stereo not drawn)	none
Fc1ccc2nc3[nH]c4ccccc4c3nc2c1	aSyn UTR act -161
Oc1[nH]c2ccccc2c1/C=N/c1nccs1	aSyn UTR act -145
COc1ccc2nc(NCc3cccnc3)sc2c1	aSyn UTR act -74.6
Cc1occc1C(=O)NNC(=S)Nc1ccccc1C(F)(F)F	aSyn UTR act -86
COc1ccccc1-c1nnc(NC(=O)C2=COCCO2)o1	aSyn UTR act -75
Cc1ccc(-c2nc(Nc3cccc(C)c3)sc2CC(=O)O)cc1	aSyn UTR act -143
Oc1c(CN2CCN(c3ccccn3)CC2)cc(Cl)c2cccnc12	none
S=C(NCc1ccccn1)Nc1ccccc1Cl	aSyn UTR act -115.3
Cc1ccc2nc(NC(=O)c3ccc(Br)o3)sc2c1	aSyn UTR act -82.2
S=C(NCCc1ccc(Cl)cc1)NC1CCCCC1	aSyn UTR act -111
COc1ccc(CCNC(=O)C(=O)NCc2ccccc2)cc1OC	aSyn UTR act -82
CCc1ccc2[nH]c(=O)c(CN(Cc3nnnn3C3CCCC3)C3CCCCC3)cc2c1	aSyn UTR act -70
CCCSc1ccc2nc(-c3ccccc3)cn2c1	none
CN(C)CCCN(C(=O)c1ccc(C(=O)c2ccccc2)cc1)c1nc2cc3c(cc2s1)OCO3	none
Cc1cccc(-n2ncc3c(N(C)Cc4ccccc4)ncnc32)c1	aSyn UTR act -169
Fc1ccc(F)c(C2=NNC(=Nc3ccccc3F)SC2)c1	aSyn UTR act -110
Cc1cc(NC(=O)COc2ccccc2)ccc1Cl	aSyn UTR act -96
O=C(c1ccc2oc(CCCc3ccccc3)nc2c1)N1CCCC(CCCO)C1 (stereo not drawn)	aSyn UTR act -64.8
CC(C)c1ccc(/C=N/N2CCN(c3ccccn3)CC2)cc1	aSyn UTR act -122
Cc1sc(NC(=O)c2ccc(Br)s2)c(C(N)=O)c1C	aSyn UTR act -225
CC(=O)c1sc(Nc2nc3ccc(F)cc3s2)nc1C	aSyn UTR act -216.3
CC(C)(C)Cc1nc(-c2ccccn2)no1	aSyn UTR act -99.3
CCOC(=O)CNC(=O)c1ccc(OCC(F)(F)F)cc1	aSyn UTR act -76
Cc1ccc(-c2nc3ccccc3n2C)o1	aSyn UTR act -154.6
COCCN(Cc1ccccc1)C(=S)Nc1ccc(Cl)cc1	none
Cc1c(NC(=O)c2ccc([N+](=O)[O-])o2)cccc1-c1nc2ncccc2o1	aSyn UTR act -228.1
O=C(CCc1nc2ccccc2s1)OCC(=O)c1ccccc1	aSyn UTR act -100
COc1ccc(NC(=O)CCCc2ccccc2)cc1OC	aSyn UTR act -136
Cc1c(C(=O)Nc2cnccn2)oc2ccccc12	aSyn UTR act -107
COc1ccc2c(c1OC)CN1CCc3cc4c(cc3[C@@H]1[C@@H]2O)OCO4	aSyn UTR act -69
O=C(N/N=C/c1cc2c(cc1Cl)OCO2)c1ccccn1	aSyn UTR act -92
COc1ccc(CN(C(=O)c2cc3ccccc3oc2=O)C2CCCCC2)cc1OC	aSyn UTR act -64.7
O=C(Cn1cc(C(=O)C2CC2)c2ccccc21)NCc1ccccc1	aSyn UTR act -81
C(=N\Nc1nc2ccccc2s1)/c1ccco1	aSyn UTR act -80
CCOC(=O)c1cnc2cc(-c3ccc(Cl)cc3)nn2c1N	aSyn UTR act -87
O=C(c1ccc(COc2ccc(Cl)cc2)cc1)N1CCCCC1	aSyn UTR act -85
Cc1ccccc1C(=O)O/N=C(\N)Cc1cccs1	aSyn UTR act -131.3
Cc1ccc(-c2csc(NC(=O)C3=COCCO3)n2)cc1	aSyn UTR act -169
Nc1c(C(=O)c2ccco2)oc2ccccc12	aSyn UTR act -112.9
COc1ccc2nc(-n3c(O)c(C4=c5ccccc5=NC4=O)[nH]c3=S)sc2c1	aSyn UTR act -74.2
Clc1cccc(Nc2nc(-c3ccncc3)cs2)c1	aSyn UTR act -159.3
COc1ccc2[nH]c(C(=O)Nc3ccc(C)c(F)c3)cc2c1	aSyn UTR act -115
CCOC(=O)c1csc(NC(=O)C2=COCCO2)n1	aSyn UTR act -87
O=C(Nc1ccc2c(c1)nc1n2CCOC1)c1ccccc1	aSyn UTR act -80
CC(C)(C)n1cnc2cc(NC(=O)c3ccco3)ccc21	aSyn UTR act -88.4
Fc1ccc(/C=C/c2nnc(-c3cccs3)o2)cc1	aSyn UTR act -129
O=C(Nc1ccc2c3c(cccc13)CC2)c1ccc(Br)o1	aSyn UTR act -76
CCNC(=S)N=Nc1c(O)[nH]c2ccc(C(C)C)cc12	none
O=C1NC(c2cccs2)Nc2sc3c(c21)CCCC3 (stereo not drawn)	aSyn UTR act -131.2
CC(C)CCOc1ccc(C(=O)NCCC(=O)N2CCOCC2)cc1	aSyn UTR act -82
O=C(c1cc(-c2cccc(Cl)c2)on1)N1CCCCCC1	aSyn UTR act -175
CC(=O)Nc1ccc(N/C=C/C(=O)c2ccc(Br)cc2)cc1	aSyn UTR act -95
CCc1ccc(NC(=O)C2C3C=CC(C4CC34)C2C(=O)O)cc1 (stereo not drawn)	aSyn UTR act -74
Cc1ccc(/C=C/C(=O)Nc2nc3ccccc3[nH]2)cc1	aSyn UTR act -186
CN1N=C2c3ccccc3CCC2C1c1ccc(F)cc1 (stereo not drawn)	aSyn UTR act -110
C(=C\c1nc(N2CCCC2)c2ccccc2n1)/c1ccccc1	aSyn UTR act -106
N/C(=N\OC(=O)C12CC3CC(CC(C3)C1)C2)c1ccccn1	aSyn UTR act -110
CS(=O)Cc1cc(Sc2ccccc2)nc(-c2cccnc2)n1 (stereo not drawn)	aSyn UTR act -66
CCSc1nc(N)c2c3c(sc2n1)CCC3	aSyn UTR act -89.4
CN1CCc2nc(SCC(=O)Nc3ccc(Cl)cc3)c(C#N)cc2C1	aSyn UTR act -65
Clc1ccc(OCCCN2CCCCC2)c(Br)c1	aSyn UTR act -88
Cn1c(/C=C/c2cccc(Br)c2)nc2ccccc2c1=O	aSyn UTR act -178
O=C(C1=C(O)C(=O)N(c2ncccn2)C1c1ccc(Cl)c(Cl)c1)c1ccco1 (stereo not drawn)	aSyn UTR act -81
S=C(Nc1ccc(Br)cc1)NC1CCCCC1	aSyn UTR act -119
O=C(Nc1cccc(F)c1)Nc1ccc2c(c1)OCO2	aSyn UTR act -99
OCCNc1c2ccccc2nc2ccccc12	aSyn UTR act -167
N/C(=N\N=C\c1ccc([N+](=O)[O-])cc1)c1nonc1N	aSyn UTR act -154
O=[N+]([O-])c1cccc(/C=C/c2ccncc2)c1	aSyn UTR act -65
O=C1CCCc2c1[nH]c1ccc(Cl)cc21	none
CCC(=O)Nc1cc2nn(-c3ccc(C)cc3)nc2cc1C	none
CCOc1ccc(Oc2ccc(C(F)(F)F)cc2N)cc1	aSyn UTR act -87
Cc1cc(C)n(CCc2nc(-c3ccc(-c4ccccc4)cc3)cs2)n1	aSyn UTR act -71
c1cncc(C2Nc3ccccc3-c3nc4ccccc4n32)c1 (stereo not drawn)	aSyn UTR act -92.4
CCc1sc(C(=O)Nc2cccc(C(C)=O)c2)cc1C	aSyn UTR act -77.4
